Compound activity: PubChem BioAssay, National Center for Advancing Translational Sciences (NCATS)
In the library only some 8.1% were active in any assay of this set; here they are far more common.
RORgamma inh: qHTS for inhibitors of ROR gamma transcriptional activity; Nuclear receptor ROR-gamma (Mus musculus), P51450; Potency, µM (top dose mostly 53.6 µM), usual class: inhibitors; hit rate 5.4% among 310,000; AID 2551, 2010; Drosophila S2 Gal4-RORgamma UAS-luciferase reporter, 20 h; also: nearly all actives have a fitted effect of over 60% in size
Target sequence (P51450 whole entry, looked up, the tested form may be a part): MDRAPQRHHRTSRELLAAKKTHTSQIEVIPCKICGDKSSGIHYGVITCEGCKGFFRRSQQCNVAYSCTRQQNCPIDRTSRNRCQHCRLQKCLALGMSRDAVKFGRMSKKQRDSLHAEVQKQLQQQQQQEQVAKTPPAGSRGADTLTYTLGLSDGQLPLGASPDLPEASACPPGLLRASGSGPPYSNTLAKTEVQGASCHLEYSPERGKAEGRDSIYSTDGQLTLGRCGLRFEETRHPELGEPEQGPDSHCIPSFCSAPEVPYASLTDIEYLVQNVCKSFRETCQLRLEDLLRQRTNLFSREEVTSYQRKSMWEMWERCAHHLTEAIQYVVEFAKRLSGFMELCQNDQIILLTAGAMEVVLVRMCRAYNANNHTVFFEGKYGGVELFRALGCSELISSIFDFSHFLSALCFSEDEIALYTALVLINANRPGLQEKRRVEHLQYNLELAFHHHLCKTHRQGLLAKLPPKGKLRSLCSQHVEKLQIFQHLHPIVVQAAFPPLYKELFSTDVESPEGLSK
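ROR gamma transcriptional activity was tracked as Gal4-UAS luciferase output in stably transfected Drosophila Schneider cells, with compound added 1 hr before 700 uM copper sulfate induction and a 20 hr ambient-temperature incubation.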
ClpP mod: qHTS Assay for Activators of ClpP. AID 651965, 2013. Potency, µM (doses to about 57.5 µM). purified B. subtilis ClpP, FRET peptide cleavage, 20 min. hit rate 1.9% among 340,000; active = well fitted falling curve with a large enough effect; inconclusive = small, poorly fitted or top-dose-only effect; inactive = no such curve, though single readings can be large or run the other way; also: the source files actives as falling curves though it sought activators and does not explain the sign; nearly all actives have a fitted effect of over 65% in size
Target sequence (P80244 whole entry, looked up): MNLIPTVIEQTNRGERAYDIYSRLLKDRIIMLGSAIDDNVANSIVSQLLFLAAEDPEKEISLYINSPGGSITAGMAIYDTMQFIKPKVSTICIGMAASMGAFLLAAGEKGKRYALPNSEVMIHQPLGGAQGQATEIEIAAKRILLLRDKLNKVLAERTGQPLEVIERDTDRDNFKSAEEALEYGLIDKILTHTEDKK
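ClpP 10 microg/mL final, pH 8 Tris/KCl buffer with BSA, glycerol, Tween-20; compound pinned in; FRET-FV substrate; RT 20 min; Ex320/Em430; ΔFRET vs ADEP 5.8 microM, DMSO, no enzyme.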
PINK1 modulator: A Quantitative High throughput Screen to Identify Chemical Modulators of PINK1 Expression. hit rate 0.2% among 410,000. PINK1 immunofluorescence, high-content cytometry, 24 h. Potency, µM (top dose mostly 76.6 µM), usual class: activators. AID 624263, 2012; active = well fitted activation curve with a large enough effect; inconclusive = small, poorly fitted or top-dose-only effect; cell line not stated here; also: nearly all actives have a fitted effect of over 65% in size
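A stable cell line was treated with compounds at 5 concentrations for 24 hours, with CCCP as control. PINK1 levels and mitochondrial localization were measured by immunofluorescence with mitochondrial, cell and nuclear markers after fixation, read by laser-scanning cytometry.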
Epigenetic derep: Quantitative High-Throughput Screen for Regulators of Epigenetic Control; hit rate 0.2% among 280,000; Potency, µM (titrated, usually from 53.9 µM), hits mostly activators; AID 1865, 2009; murine LDR cells, GFP reporter derepression, 30 h; also: nearly all actives have a fitted effect of over 60% in size
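Murine LDR cells bearing a silenced CMV-driven GFP reporter were exposed to compound for 30 h at 37 C. After PBS washes, GFP-positive cells (20-120 um objects) counted by laser-scanning microplate cytometry.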
Sfp PPTase inh: qHTS Assay for Inhibitors of Bacillus subtilis Sfp phosphopantetheinyl transferase (PPTase) | hit rate 3.5% among 310,000 | Biochemical Sfp PPTase activity, qHTS | 4'-phosphopantetheinyl transferase ffp (Bacillus subtilis), Q9F4F7 | Potency, µM, actives largely listed as inhibitors | AID 1490, 2009;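 also: the enzyme is Sfp with the accession as filed and its product quenches rhodamine fluorescence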
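Compounds were incubated with enzyme (final 15 nM) for 15 min at room temperature before substrate addition started the reaction. Fluorescence at 525 nm excitation, 598 nm emission was recorded immediately and after 30 minutes.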
Gal4-VP16 FLuc: VP16 counterscreen qHTS for inhibitors of ROR gamma transcriptional activity; Drosophila S2 Gal4-VP16 UAS-luciferase, luminescence, 20 h; Potency, µM (highest dose often 53.6 µM), most hits filed as inhibitors; hit rate 3.5% among 310,000;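 also: Gal4-VP16 expression switched on by copper sulfate through the metallothionein promoter; nearly all actives have a fitted effect of over 50% in size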
Hits are given with their value; – = inactive; ? = inconclusive; · = not tested or not shown; [ ] = remark or other dose. Unless noted, calls follow the shape of the dose curve; as a rule, active = well fitted curve in the direction sought with a large enough effect; inconclusive = small, poorly fitted or top-dose-only effect, or another doubt; inactive = no such curve, though single readings can be large; an effect the other way counts as inactive or inconclusive.

SMILES | RORgamma inh | ClpP mod | PINK1 modulator | Epigenetic derep | Sfp PPTase inh | Gal4-VP16 FLuc
O=C(CSc1ccncc1)NCC1Cc2cccc(-c3cncnc3)c2O1 (stereo not drawn) | · | · | – | · | · | ·
COc1ccccc1C(=O)NCCN1CCC(n2c(=O)[nH]c3ccccc32)CC1 | · | – | – | · | · | ·
Cc1cc(-c2c(C)[nH]n(-c3ccccc3)c2=O)n(-c2ccccc2)n1 | – | – | – | – | – | –
CN=c1scc(-c2cccs2)n1/N=C/c1ccc(O)c(O)c1O | 1.1µM | · | – | ? | 11µM | 1.4µM
Cc1ccccc1-n1c(=O)cc(N2CCCCCC2)[nH]c1=O | – | – | – | – | – | –
C=C(C)COc1ccc(-c2nc(N)ncc2Oc2ccc(OC)cc2)c(O)c1 | – | 25µM | – | – | – | –
Cc1cc2nc(C3CCCN(C(=S)Nc4ccccc4)C3)[nH]c2cc1C (stereo not drawn) | 13µM | – | – | – | – | ?
O=C(Nc1ccc(-c2nc3cc(NC(=O)c4ccc(Cl)cc4)ccc3o2)cc1)c1ccc(Cl)cc1 | · | – | – | – | · | ·
COC(=O)C(NC(=O)CCc1c(C)nc2c(-c3ccccc3)c(C)nn2c1C)C(C)C (stereo not drawn) | · | – | – | – | · | ·
COC(=O)CC1C(=O)NCCN1C(=S)NC(=O)c1sc2ccccc2c1Cl (stereo not drawn) | 0.63µM | – | – | – | 79µM | 7.1µM
CN(C)CCCN(C(=O)c1ccc2c(c1)OCCO2)c1nc2ccccc2s1 | · | – | – | – | · | ·
CCOC(=O)N1CCC(NC(=O)c2ccc3c(c2)N(C)CCS3)CC1 | – | 28.2µM | – | – | 25.1µM | –
O=C(COc1ccccc1)Nc1ccc(C(=O)OCc2cc(=O)n3nc(C4CC4)sc3n2)cc1 | · | – | – | – | · | ·
CCNC(=S)N1CCN(c2ccccc2OCC)CC1 | – | – | – | – | – | –
Cc1ccc2sc(NNC(=O)c3cc(-c4cccs4)nc4ccccc34)nc2c1C | 4.5µM | · | · | – | – | 18µM
Clc1ccccc1-c1nc2ccccc2c2nc3ccccc3n12 | – | – | – | – | – | 20µM
Cc1ccc(C(=O)CCS(=O)(=O)c2ccc(Cl)cc2)cc1 | 16µM | – | – | · | – | ?
COc1ccc(C(=O)Nc2ccccc2C(=O)N/N=C/c2ccncc2)cc1OC | 3.55µM | · | – | – | – | 5.62µM
C=CCN1C(=O)C(Cc2ccc(Br)cc2)S/C1=N\N=C\c1ccco1 (stereo not drawn) | 14µM | – | – | – | – | –
CC(=O)c1ccc(-c2ccc3c4c(ccc3c2)OC(CNC(=O)C(C)N2CCOCC2)C4)s1 (stereo not drawn) | · | · | – | · | · | ·
O=C(NNc1nc2ccc(Cl)cc2s1)c1cc(-c2cccs2)nc2ccccc12 | 1.1µM | – | – | – | – | ?
Cc1c(Cl)cccc1NC(=S)/C(=C(\[O-])c1ccc(Cl)s1)[n+]1ccccc1 | ? | – | – | – | – | 5.6µM
CC1(C)Cc2c(sc3ncnc(NN)c23)CO1 | ? | – | – | · | 40µM | ?
COc1ccc(/C=C\C(=O)NC2CC(=O)N(c3ccccc3)C2)cc1OC (stereo not drawn) | · | – | – | – | · | ·
Cc1ccc(Oc2ccc(/C=N/O)cn2)cc1 | – | 16µM | – | – | – | –
SMILES | RORgamma inh | ClpP mod | PINK1 modulator | Epigenetic derep | Sfp PPTase inh | Gal4-VP16 FLuc
O=C(c1ccc2c(c1)N(Cc1ccc(F)cc1)CCS2)N1CCN(c2ccccc2)CC1 | · | – | – | – | · | ·
COc1ccc(CNCc2ccccc2)cc1COc1ccc(NC(C)=O)cc1 | · | – | – | · | · | ·
Cc1ccc(C(=O)NNC(=S)NC(=O)COc2ccccc2)cc1 | ? | – | · | – | 56µM | –
COc1cc(CC(NC(C)=O)C(=O)NC2CCN(c3nc(C)cc(C)c3C#N)CC2)cc(OC)c1 (stereo not drawn) | – | ? | – | – | – | –
CCCSc1nc(-c2ccccc2)cc(C(F)(F)F)c1C#N | – | ? | – | – | – | –
O=C(NC(=S)Nc1c(Cl)cc(Cl)cc1Cl)c1ccccc1 | · | – | – | · | · | ·
COc1cc2c3nnc(-c4ccccc4)c-3cn(Cc3ccccc3F)c2cc1OC | 8.9µM | · | ? | ? | – | ?
Cc1cc(=O)oc2cc(OCC(=O)N/N=C/c3cc([N+](=O)[O-])ccc3O)ccc12 | 1.3µM | – | – | – | – | 2.2µM
Cc1c(Cl)cccc1NC(=O)CCN1C(=O)c2ccccc2Sc2ncccc21 | · | – | – | – | · | ·
C=C(C)Cn1c(CCNC(=O)CC)nc2ccccc21 | – | 32µM | – | – | – | –
CCN(C(=S)Nc1ccccc1F)C1CCCCC1 | 13µM | – | · | – | – | –
N#CC1=C(N)NC(SCC(=O)c2ccc(Br)cc2)=C(C#N)C12CCCCC2 | ? | – | ? | – | – | –
CCOC(=O)CCC(=O)NCc1ccc2c(c1)cc(C)n2C | ? | – | – | – | 79µM | –
COc1cc(OC)c(-c2nn3c(-c4ccco4)nnc3s2)cc1OC | – | 28µM | – | – | – | –
Cc1cc2cc(CNC(=S)NC3CCCCC3)ccc2n1C | 14µM | – | – | – | – | ?
CCOc1ccc(-c2nc(C#N)c(NCC(C)C)o2)cc1 | –[10 µM] | 40µM | · | – | – | –
CCCNC(=S)Nc1cccc(C(F)(F)F)c1 | 10µM | – | – | – | – | ?
O=C(Cc1ccccc1)Nc1cccc(N2C(=O)C=CC2=O)c1 | 3.55µM | 14.1µM | – | – | – | 5.01µM
CCc1cccc(NC(=O)CSc2ncc3c(n2)-c2ccccc2N(Cc2ccccc2C)S3(=O)=O)c1 | · | – | – | – | · | ·
Cc1cccc(CS(=O)(=O)c2cn(CC(=O)N3CCOCC3)c3ccccc23)c1 | – | – | – | · | 50.1µM | –
COC(=O)C1=C(C)OC(N)=C(C#N)C1c1cccnc1 (stereo not drawn) | – | – | – | – | – | –
CCc1nnc(N/N=C/c2ccc(O)c(OC)c2)n1N | 16µM | – | – | · | ? | 13µM
COc1ccc(OC(=O)c2cccc(S(=O)(=O)N3CCCC3)c2)cc1 | – | – | – | – | – | –
COc1ccccc1CNc1ccc(-c2nc(-c3cccnc3)no2)cc1[N+](=O)[O-] | · | – | ? | – | · | ·
Cc1ccc(S(=O)(=O)c2nnn(CC(=O)Nc3ccccc3C)c2N)cc1C | · | – | – | – | · | ·
CC1=CC(C)(C)NC(=S)N1c1ccc(C)c(C)c1 | 0.56µM | – | – | – | – | 4.5µM
O=C(Cc1ccc2c(c1)OCO2)N1CCOc2ccc(CN3CCOCC3)cc2C1 | · | · | – | · | · | ·
CC(=O)NC1=C(NC2CCS(=O)(=O)C2)C(=O)c2ccccc2C1=O (stereo not drawn) | ? | – | – | – | 32µM | 18µM
O=C(NC1CC(=O)N(c2ccc(F)cc2)C1)c1ccc(S(=O)(=O)N2CCOCC2)cc1 (stereo not drawn) | · | – | – | – | · | ·
